Rows were chosen to be rich in hits. Some 28% of all compounds tested hit in one or more screens of this group.
Mac1 fbg enh: increases human CD11b/CD18 adhesion to fibrinogen; K562 CD11b/CD18 adhesion to fibrinogen, ATPlite luminescence; activation, % at 10 µM; actives 0.07% (n = 93,000); AID 1499;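 active = 10 µM primary screen giving 50% or more activity, confirmed by 40% or more on retest at that dose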
Mac1 fbg inh: CD11b/CD18-fibrinogen binding inhibition; P05107+P11215; K562 CD11b/CD18 adhesion to fibrinogen, ATPlite luminescence; Mn2+ added to activate the integrin; inhibition, % at 10 µM; actives 0.54% (n = 93,000);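 active = primary inhibition of 50% or more at 10 µM, then 40% or more on retest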
CYP2C19 inh: blocks human cytochrome P450 2C19 | CYP2C19 Supersomes, luciferin-H EGE luminescence, 30 min | inhibition, % at 5 µM | actives 21% (n = 96,000) | AID 778;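 active = CYP2C19 inhibition above a set limit at 5 µM in the primary screen, cut at about 50% in these data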;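 note: plate controls were negative control wells for no effect and 2.5 mM tranylcypromine positive control for full effect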
Target sequence (P33261 whole entry, looked up): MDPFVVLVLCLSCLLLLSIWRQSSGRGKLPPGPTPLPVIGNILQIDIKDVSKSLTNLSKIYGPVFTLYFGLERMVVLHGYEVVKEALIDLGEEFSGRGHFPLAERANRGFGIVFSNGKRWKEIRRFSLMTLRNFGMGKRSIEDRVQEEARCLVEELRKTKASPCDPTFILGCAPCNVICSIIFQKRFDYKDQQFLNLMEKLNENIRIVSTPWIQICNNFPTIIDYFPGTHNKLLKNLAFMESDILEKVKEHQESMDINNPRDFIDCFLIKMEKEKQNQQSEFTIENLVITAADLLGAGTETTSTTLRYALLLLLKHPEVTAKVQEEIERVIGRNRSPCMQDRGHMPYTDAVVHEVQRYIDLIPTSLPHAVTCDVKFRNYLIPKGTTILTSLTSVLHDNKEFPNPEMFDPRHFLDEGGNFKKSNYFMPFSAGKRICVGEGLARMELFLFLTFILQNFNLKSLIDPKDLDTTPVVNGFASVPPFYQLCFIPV
CYP2C19 activ: increases human CYP2C19 enzyme activity. recombinant CYP2C19, luciferin-H EGE luminescence; active compounds read high; 0 = fully inhibited enzyme, 1 = untreated enzyme. 96,000 tested, under 10 active. activation factor at 5 µM. P33261. AID 1025;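 active = activation factor of at least 2 at 5 µM in the primary screen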;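 note: 0 = wells with 2.5 mM tranylcypromine and 1 = vehicle-only wells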
CYP2C9 inh: blocks human cytochrome P450 2C9; CYP2C9 Supersomes, luciferin-H conversion, luminescence; inhibition, % at 5 µM; actives 20% (n = 96,000); AID 777;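 active = blocking of liver enzyme CYP2C9 beyond about 50% at 5 µM, limit read from the data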
CYP2C9 act: CYP2C9 (human) activation | activation factor at 5 µM | actives 1.4% (n = 96,000) | recombinant CYP2C9, luciferin-H conversion, luminescence; active compounds read high; factor 1 = untreated enzyme, 0 = blocked | AID 1024 | P11712;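 active = activation factor of 2 or more for CYP2C9 at a 5 µM dose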;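 note: 0 = sulfaphenazole-blocked wells and 1 = vehicle-only wells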
Numbers without * were called inactive; . = not tested or not shown.

SMILES	Mac1 fbg enh	Mac1 fbg inh	CYP2C19 inh	CYP2C19 activ	CYP2C9 inh	CYP2C9 act
COc1cc(NS(=O)(=O)c2ccc(NC(=O)/C(=C\c3ccccc3OC)NC(=O)c3ccccc3)cc2)nc(OC)n1	0	6	2	1	2	1
CCOC(=O)CNc1c(-c2ccc(F)cc2)nc2cnccn12	7	-9	60*	0.4	38	0.6
Cc1ccc2c(c1)c1c(n2CC(O)Cn2nc(C)c(Br)c2C)CCCC1 (configuration not stated)	0	16	64*	0.4	72*	0.3
COc1cnn(-c2ccccc2)c(=O)c1SCc1ccc(Cl)cc1Cl	4	2	67*	0.3	47	0.5
CC1Cc2ccccc2N1C(=O)CSc1nnc(Cn2nnc3ccccc32)n1C (configuration not stated)	0	30	13	0.9	-4	1
Cc1nnc(NC(=O)c2c(-c3ccccc3)noc2C)s1	.	.	-5	1	-1	1
COc1ccc(S(=O)(=O)Nc2cc(Cl)ccc2OC)cc1	1	7	99*	0	38	0.6
NC(=O)CSc1nnc(COc2ccccc2)n1C1CCCCC1	-3	-10	80*	0.2	56*	0.4
Cc1ccc(-c2noc(CCC(=O)NC3CCCc4ccccc43)n2)cc1 (configuration not stated)	3	-12	4	1	62*	0.4
CCCc1cc(C(=O)Nc2ccccc2C(=O)OC)no1	1	-4	20	0.8	-117	2.2*
O=C(c1cc(-c2cccs2)nc2ccccc12)N1CCN(S(=O)(=O)c2ccccc2)CC1	-2	3	84*	0.2	94*	0.1
O=C(Nc1ccc(-c2noc(CCc3ccccc3)n2)cc1)c1cccnc1	8	0	27	0.7	55*	0.5
CC(=O)Nc1ccc(Nc2cc(C)nc3c(-c4ccc(Cl)cc4)c(C)nn23)cc1	15	23	.	.	.	.
CCOc1ccc(CNC(=O)CCn2c(=O)oc3ccccc32)cc1OC	1	-15	27	0.7	8	0.9
Cc1cccc(NC(=O)CC2SC(=O)N(c3ccccc3)C2=O)c1 (configuration not stated)	-5	1	4	1	30	0.7
Cc1nnc(SCC(=O)NCc2ccccc2)n1-c1ccccc1	-4	-1	16	0.8	0	1
O=C(NC1CSC/C1=N\O)c1ccccc1 (configuration not stated)	-4	-12	13	0.9	6	0.9
CCOC(=O)C(NC(=O)CC)C(O)c1cccc([N+](=O)[O-])c1 (configuration not stated)	-2	-19	5	0.9	-3	1
O=C(CN1CCN(c2cccc(C(F)(F)F)c2)CC1)Nc1cccc(C(F)(F)F)c1	-2	13	42	0.6	58*	0.4
O=C(COC(=O)CNC(=O)C12CC3CC(CC(C3)C1)C2)Nc1ccccc1	-1	1	8	0.9	3	1
O=C(Oc1ccc(Br)cc1)c1cncc(Br)c1	-1	0	3	1	4	1
COC(=O)c1sc2cnccc2c1N	-7	-12	21	0.8	31	0.7
c1ccc(-c2nnc3ccc(N4CCCC4)nn23)cc1	2	-9	10	0.9	3	1
CCN(CC)C(c1ccc(C)cc1)c1nnnn1C1CCCCC1 (configuration not stated)	1	-10	95*	0.1	78*	0.2
CCOC(=O)c1ccc(NC2c3ccccc3C(=O)N2c2ccc(C)cn2)cc1 (configuration not stated)	-3	-16	0	1	11	0.9
SMILES	Mac1 fbg enh	Mac1 fbg inh	CYP2C19 inh	CYP2C19 activ	CYP2C9 inh	CYP2C9 act
Cc1ccccc1-n1c(SC(C)C(=O)N2CCN(C)CC2)nc2ccccc2c1=O (configuration not stated)	-2	-8	-13	1.1	-8	1.1
CCn1cc(CNC(=O)CCSc2nc(-c3ccco3)cc(C(F)(F)F)n2)cn1	1	-3	24	0.8	19	0.8
Cn1nnnc1SCc1csc(Nc2ccccc2)n1	0	3	17	0.8	-277	3.8*
O=C(COc1ccccc1)Nc1ccccc1N1CCN(c2ccccc2)CC1	6	-12	21	0.8	56*	0.4
Cc1ccc(C(C(=O)NC2CCCCC2)N(C(=O)c2csnn2)C2CCCC2)o1 (configuration not stated)	7	-9	37	0.6	32	0.7
Cc1ccc(C(=O)N2CCN(c3ccc(NC(=O)c4ccc(Br)o4)cc3)CC2)cc1	-3	-9	28	0.7	50*	0.5
Cc1cc(C)n(-c2nc3ccccc3nc2N2CCCCCC2)n1	0	14	75*	0.2	16	0.8
O=C(CCCOc1ccc(Cl)cc1Cl)Nc1cccnc1	-3	6	72*	0.3	52*	0.5
COc1cc(CCN2C(=O)c3cccc4cccc(c34)C2=O)c(S(=O)(=O)N2CCC(C)CC2)cc1OC	48	-12	.	.	.	.
O=C(O)C1C(c2ccccc2)C(C(=O)Oc2ccc(O)cc2)C1c1ccccc1 (configuration not stated)	4	-8	11	0.9	80*	0.2
Cc1cc(C)c(C#N)c(SCc2ccc(C#N)cc2)n1	0	27	16	0.8	-7	1.1
COc1ccc(C(=O)C(OC(=O)c2ccccc2)c2ccccc2)cc1 (configuration not stated)	.	.	59*	0.4	70*	0.3
CCOC(=O)C1=C(O)/C(=C\c2ccc(CNC(=O)C(=O)Nc3ccccc3)o2)N=C1C	64	-7	20	0.8	49	0.5
COc1cc(C2C(C#N)=C(N)Oc3n[nH]c(-c4ccncc4)c32)cc(OC)c1OC (configuration not stated)	.	.	18	0.8	10	0.9
CCOc1cc(/C=N/n2cnnc2)ccc1OCC(=O)Nc1ccccc1OC	-6	-21	54*	0.5	70*	0.3
CCCCNC(=O)CC1N=C2c3ccccc3N=C(SCC(=O)Nc3ccc(OC)cc3)N2C1=O (configuration not stated)	11	-6	18	0.8	60*	0.4
Cc1cccc2cc(C#N)c(SCC(=O)N3CC(=O)Nc4ccccc43)nc12	.	.	4	1	48	0.5
CCn1c(COc2ccc(C)cc2)nnc1SCC(=O)Nc1cc(OC)ccc1OC	5	6	90*	0.1	48	0.5

Screens from PubChem.
